pS6 MEF inh – inhibitors of mTORC1 signaling in Tsc2-/- p53-/- MEF cells; Tsc2-/- p53-/- MEF, phospho-rpS6 immunofluorescence/PI, 24 h; Potency, µM (series often up to 38.3 µM), for inactives: top-dose activity change, negative = inhibition, usual class: inhibitors; actives 0.78% (n = 44,000);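 further: potency means the concentration at half of the fitted maximal effect; plate controls were DMSO for no effect and rapamycin for full effect; nearly all actives have a fitted effect of over 50% in size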
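Immunofluorescence of rpS6 phosphorylation in Tsc2-/-, p53-/- MEFs after 24 h compound exposure, normalized to propidium iodide signal. Activity is expressed as % positive cells, thresholded with 7.5 nM rapamycin.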
p53null 32C kill – kills p53 null cells at the permissive temperature; AID 903; actives 0.62% (n = 55,000); H1299-neo p53 null cells, ATP luminescence, 24 h, 32C; Potency, µM (highest dose often 46.1 µM), inactives show at the highest dose activity change, negative = cytotoxicity, actives largely listed as cytotoxic;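 further: potency means the concentration at half of the fitted maximal effect; 0% = DMSO only and -100% = full killing by 100 µM tamoxifen; nearly all actives have a fitted effect of over 55% in size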
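H1299-neo, 600 cells/well; overnight 37C; cpd up to 46 uM, 24 h at 32C; ATPlite luminescence after 20 min RT; normalized to DMSO (0%) and tamoxifen 100 uM (100% kill); Hill-fit AC50.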
p53null 39C kill – selectivity test: cytotoxicity in p53 null cells, nonpermissive temperature; H1299 p53-null (neo) cells, 39C, ATPlite viability, 24 h; Potency, µM (titrated, usually from 46.1 µM), for the others: at the top dose activity, negative = cell killing, actives largely listed as cytotoxic; actives 0.97% (n = 55,000);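 further: potency means the concentration at half of the fitted maximal effect; 0% = DMSO only and -100% = full killing by 100 µM tamoxifen; nearly all actives have a fitted effect of over 50% in size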
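Temperature-shift cytotoxicity format: compound titrations on p53-null or A138V-expressing H1299 cells held 24 hr at 39C, cell ATP then measured, AC50 from Hill model.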
PMP22 txn – PMP22 gene transcription modulation. S16 Pmp22-F2sN Schwann cells, FLuc/NLuc coincidence luminescence, 24 h. actives 2% (n = 43,000). AID 1508649. Potency, µM (top dose mostly 57.5 µM), inactives show at the highest dose activity change, negative = inhibition, usual class: inhibitors; active means clear falling dose curves in both reporters; inconclusive means both reporters move, but less clearly or upward; inactive means either reporter flat; the % is the NLuc reporter signal; further: potency means the concentration at half of the fitted maximal effect; on the % scale 0 is the no-effect control and ±100 the full control effect
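Rat S16 Pmp22-F2sN cells, 500-1,000/well in phenol red-free DMEM + 10% FBS, compound-treated 24 h (37C, 5% CO2). Luminescence: FLuc read, Stop&Glo added, NLuc read.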
S16 F2sN tox – cytotoxicity in S16 Pmp22-F2sN Schwann cells. S16 Pmp22-F2sN Schwann cells (luciferase reporters placed in the Pmp22 gene) viability, CellTiter-Glo, 24 h. Potency, µM (highest dose often 57.5 µM), for inactives: at the highest dose activity change, negative = cytotoxicity, usual class: cytotoxic. actives 0.48% (n = 43,000); further: potency means the concentration at half of the fitted maximal effect; on the % scale 0 is the no-effect control and ±100 the full control effect; nearly all actives have a fitted effect of over 65% in size
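S16 Schwann cells carrying the Pmp22-F2sN reporter, seeded in 1536-well format, were exposed to library compounds for 24 h at 37C. Viability was read as CellTiter-Glo luminescence after 15 min at room temperature.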
NLuc saturating – inhibits NanoLuc at saturating substrate, PMP22 counter-screen | shares compounds with PMP22 txn | Secreted NLuc enzyme (filtered S16 cell medium), Nano-Glo luminescence | Potency, µM (highest dose often 57.5 µM), without a hit: top-dose activity change, negative = inhibition, actives largely listed as inhibitors | actives 4% (n = 690); further: potency means the concentration at half of the fitted maximal effect; on the % scale 0 is the no-effect control and ±100 the full control effect
NLuc Km counter – counter-screen for PMP22 expression modulators: NanoLuc inhibition at Km; shares compounds with PMP22 txn; secreted NLuc enzyme, coelenterazine luminescence, Km conditions; Potency, µM (top dose mostly 57.5 µM), for inactives: at the highest dose activity change, negative = inhibition, actives largely listed as inhibitors; actives 5% (n = 690); AID 1508639; further: potency means the concentration at half of the fitted maximal effect; on the % scale 0 is the no-effect control and ±100 the full control effect
FLuc counter – counter-screen for PMP22 expression modulators: firefly luciferase inhibition; shares compounds with PMP22 txn; purified P. pyralis FLuc, luminescence, 10 min; Potency, µM (top dose mostly 57.5 µM), for inactives: at the highest dose activity, negative = inhibition, hits mostly inhibitors; 690 tested, under 10 active; further: % of control where 0% means no effect
Target sequence (P08659 whole entry, looked up): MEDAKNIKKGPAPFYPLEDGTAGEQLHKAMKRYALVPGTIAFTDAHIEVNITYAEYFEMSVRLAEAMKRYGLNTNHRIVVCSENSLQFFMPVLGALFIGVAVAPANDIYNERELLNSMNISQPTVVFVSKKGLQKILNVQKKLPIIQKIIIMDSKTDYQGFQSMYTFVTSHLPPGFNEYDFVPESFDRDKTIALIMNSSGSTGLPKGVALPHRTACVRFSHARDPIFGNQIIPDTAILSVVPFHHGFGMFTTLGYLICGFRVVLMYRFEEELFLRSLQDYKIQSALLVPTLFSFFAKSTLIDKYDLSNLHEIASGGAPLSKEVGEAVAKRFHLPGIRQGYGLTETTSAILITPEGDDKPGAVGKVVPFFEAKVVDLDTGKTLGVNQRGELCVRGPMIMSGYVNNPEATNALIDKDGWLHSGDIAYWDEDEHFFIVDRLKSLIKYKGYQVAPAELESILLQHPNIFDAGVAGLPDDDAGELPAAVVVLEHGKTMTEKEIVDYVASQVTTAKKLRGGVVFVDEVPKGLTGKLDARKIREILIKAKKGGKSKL
S16 viab conf – S16 Schwann cell cytotoxicity, confirmatory; S16 Schwann cells viability, CellTiter-Glo ATP luminescence, 24 h; Potency, µM (top dose mostly 57.5 µM), inactives show at the highest dose activity change, negative = viability loss, actives largely listed as cytotoxic; shares compounds with PMP22 txn; actives 7% (n = 690); further: potency means the concentration at half of the fitted maximal effect; on the % scale 0 is the no-effect control and ±100 the full control effect
PMP22 txn conf – confirmation of modulators of PMP22 gene transcription in S16 cells | shares compounds with PMP22 txn | S16 Schwann cells Pmp22-F2sN, dual luciferase, 24 h | Potency, µM (top dose mostly 57.5 µM), without a hit: top-dose activity change, negative = inhibition, actives largely listed as inhibitors | actives 22% (n = 690) | AID 1508646; active means clear falling dose curves in both reporters; inconclusive means both reporters move, but less clearly or upward; inactive means either reporter flat; the % is the FLuc reporter signal; further: potency means the concentration at half of the fitted maximal effect
An asterisk follows results filed as active; ? = inconclusive; nt = not tested or not shown. Only some compounds are listed: those with a hit (about 3.2% of all), similar ones and a draw of the others. Unless noted, the call rests on the fitted dose curve; in most records, active means well fitted curve in the direction sought with a large enough effect; inconclusive means small, poorly fitted or top-dose-only effect, or another doubt; inactive means no such curve, though single readings can be large; an effect the other way counts as inactive or inconclusive.

SMILES | pS6 MEF inh | p53null 32C kill | p53null 39C kill | PMP22 txn | S16 F2sN tox | NLuc saturating | NLuc Km counter | FLuc counter | S16 viab conf | PMP22 txn conf
COc1cccc(NC(=O)C2CC(=O)N(c3ccc(Br)cc3)C2)c1 (configuration not stated) | 12% | 2% | 6% | -2% | 7% | nt | nt | nt | nt | nt
CCCCCCOc1ccc(/C=C/C(=O)Nc2sc3c(c2C(=O)OC)CCC3)cc1OC | 10% | 1% | 15% | 7µM* | ? | -1% | -3% | -11% | 11% | 39%
O=C(CSc1nc2ccsc2c(=O)n1-c1ccc(Cl)cc1)NCc1ccc(Cl)cc1 | -3% | 1% | 15% | ? | 6% | nt | nt | nt | nt | nt
CC(C)c1ccc(OCC(=O)Nc2cc(-c3nc4ncccc4o3)ccc2Cl)cc1 | 0% | -2% | -11% | 13µM* | 21% | -5% | 5% | -9% | 3% | ?
COCCNC(=O)c1ccc(-n2c(-c3ccccc3)cc3c2CCC(C)C3)cc1 (configuration not stated) | 4% | 15% | 42% | 10µM* | ? | -16% | ? | -4% | -5% | -39%
COc1ccc(OC)c(CCNc2ncnc3onc(C)c23)c1 | ? | -8% | -6% | 11µM* | -17% | -9% | -4% | ? | -13% | -26%
CCc1ccc(Nc2nc3c(S(=O)(=O)c4ccc(C)cc4)nnn3c3ccsc23)cc1 | -11% | 7% | -20% | 5.8µM* | 3% | -10% | ? | 3% | ? | -39%
CCc1ccc2nc(N3CCN(C(=O)C4CC4)CC3)sc2c1 | -13% | -20% | 20% | -10% | -1% | nt | nt | nt | nt | nt
CC(C(=O)Nc1cc(C(F)(F)F)ccc1Cl)n1nnc2sc3c(c2c1=O)CCCC3 (configuration not stated) | -3% | -3% | -2% | -10% | 0% | nt | nt | nt | nt | nt
CCOc1ccccc1Nc1sc(C(=O)c2ccccc2)c(N)c1S(=O)(=O)c1ccc(C)cc1 | 5% | 12% | 21% | 2.8µM* | ? | -6% | 6% | 5% | 17% | ?
Cc1ccc(-c2nnc(Nc3ccc(Br)cc3)c3ccccc23)cc1S(=O)(=O)N1CCN(C)CC1 | -16% | -4% | -3% | ? | ? | nt | nt | nt | nt | nt
Clc1ccc(-c2noc3ncnc(N4CCCCC4)c23)cc1 | -24% | 4% | -4% | 12µM* | -21% | -7% | 5% | -5% | -7% | -38%
CC(=O)c1cc(-c2ccccc2)n(CCC(=O)NCCc2ccccc2)c1C | -3% | 4% | 12% | -20% | -12% | nt | nt | nt | nt | nt
CCOc1ccc(CN2C(=O)c3ccccc3Sc3ccc(C(=O)O)cc32)cc1 | ? | 14% | -10% | ? | ? | nt | nt | nt | nt | nt
COc1ccc(-c2nc3ccccc3o2)cc1NC(=O)CSc1ccc(Cl)cc1 | 7% | 0% | -19% | ? | 0% | nt | nt | nt | nt | nt
CCCC(=O)N(c1ccc2oc(C)c(C(C)=O)c2c1)S(=O)(=O)c1ccc(CC)cc1 | -13% | 39% | -1% | 8.4µM* | ? | -17% | 5% | -8% | -25% | ?
CCCN(CCC)CCCNC(=O)c1cc2c(=O)oc3ccc(C)cc3c2s1 | -14% | 2% | -4% | ? | ? | -7% | -1% | -7% | ? | ?
CCN1C(=O)c2ccccc2S(=O)c2ccc(C(=O)N3CCN(c4cccc(C)c4)C(C)C3)cc21 (configuration not stated) | 2% | -7% | -1% | ? | ? | nt | nt | nt | nt | nt
CN1C(=O)c2ccccc2Sc2ccc(NC(=O)COc3ccccc3)cc21 | -19% | 3% | 9% | 12µM* | -27% | ? | ? | 0% | -8% | -32%
O=C(COc1ccc(F)cc1)NCCc1nc2ccccc2[nH]1 | -12% | 14% | -12% | -5% | -1% | nt | nt | nt | nt | nt
Cc1ccc(NC(=O)CSc2nnc(NC(=O)NC3CCCCC3)s2)cc1 | -8% | ? | 18% | -3% | 7% | nt | nt | nt | nt | nt
COc1ccc(NC(=O)c2ccc3c(c2)c(C)c(C)n3Cc2ccc(F)cc2)cc1 | ? | 1% | ? | 15µM* | -18% | -17% | -3% | -28% | -9% | 0%
Cc1ccccc1NC(=O)c1c(NC(=O)Cc2ccccc2)sc2c1CCC2 | 3% | 7% | 2% | 0% | 9% | nt | nt | nt | nt | nt
CC1=C(c2ccc(Cl)cc2)S(=O)(=O)NC1=NCc1ccc(C)cc1 | 3% | -8% | -1% | 2% | 18% | nt | nt | nt | nt | nt
Cc1cc(N2CCN(c3cccc(C(F)(F)F)c3)CC2)n2nc(-c3ccccc3C)nc2n1 | -5% | -6% | -14% | 16µM* | 2% | ? | -19% | -10% | -6% | ?
Cc1cccc(-c2nnn3c2nc(NCCc2ccc(S(N)(=O)=O)cc2)c2ccccc23)c1 | -1% | ? | -23% | -31% | 15% | nt | nt | nt | nt | nt
CC(=O)N1CCc2c(sc3c2c(=O)n(-c2ccc(C)cc2)c(=O)n3CC(=O)Nc2ccccc2)C1 | -11% | -14% | -8% | -32% | -4% | nt | nt | nt | nt | nt
COc1ccccc1Nc1ncnc2scc(-c3ccc(F)cc3)c12 | 11% | -7% | -5% | 18µM* | -28% | -8% | 4% | 7% | -2% | -49%
COc1cccc(CNC(=O)Nc2ccc3c(c2)N(C)C(=O)c2ccccc2S3)c1 | -10% | -6% | -3% | 18µM* | ? | ? | ? | -16% | -2% | ?
